KKLEB tox – reduces viability of KKLEB cystic fibrosis airway cells; 360,000 compounds, 0.36% hits; activity change (cytotoxicity), % at 5 µM; KKLEB CF airway cells viability, ATPlite luminescence, overnight; active compounds read low; cells stimulated with P. aeruginosa culture filtrate;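 active = corrected activity change at or below -50% at 5 µM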
HIF-2a block – blocks HIF-2a reporter activity. inhibition, % at 18.8 µM. 360,000 compounds, 0.72% hits. 786-0 RCC cells HIF-2a reporter, luciferase luminescence, overnight;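 active = inhibition of the luminescence signal of 40% or more relative to plate controls, in a single-dose primary screen at 18.75 µM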
CF NFkB inh – blocks PAF-induced NF-kB reporter in cystic fibrosis cells; KKLEB NF-kB-GFP reporter, GFP fluorescence overnight; inhibition, % at 5 µM; 360,000 compounds, 0.86% hits;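 active = at least 50% inhibition at 5 µM, scaled per plate between neutral and stimulator controls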;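 note: PAF is a Pseudomonas aeruginosa culture filtrate used as stimulus; plate controls were PAF-stimulated DMSO wells for no effect and unstimulated DMSO wells for full effect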
TROY signal inh – inhibitors of TROY-dependent NF-kB signaling. Q293 LMP1-TROYcd NF-kB luciferase reporter, 4 h. inhibition, % at 10 µM. 360,000 compounds, 0.98% hits. AID 1347056;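 active = compounds whose plate-normalised and pattern-corrected inhibition of the luciferase reporter signal at the single screening dose is 50% or more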
Peg3 promoter – inhibitors of Peg3 promoter | inhibition, % at 20 µM | 360,000 compounds, 1.7% hits | HeLa PEG-Prom luciferase reporter, luminescence, overnight;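 active = inhibition of at least 50% at 20 µM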
TWEAK Fn14 block – blocks TWEAK-Fn14 interaction in a reporter cell assay. inhibition, % at 10 µM. AID 1159606. TWEAK-stimulated Fn14 reporter cells, luciferase luminescence, 8 h. 360,000 compounds, 2% hits; in the data active = inhibition above about 50%
An asterisk follows results filed as active; . = no result shown. Only some compounds are listed: those with a hit (about 3.9% of all), similar ones and a draw of the others.

SMILES | KKLEB tox | HIF-2a block | CF NFkB inh | TROY signal inh | Peg3 promoter | TWEAK Fn14 block
COC(=O)c1cccc(NC(=O)Nc2ccc(Cl)c(Cl)c2)c1 | -17 | -376 | 12 | 31 | -145 | 60*
COc1ccccc1CNC(=O)Nc1nc(C(N)C(C)C)cs1 (configuration not stated) | -13 | 16 | -20 | 1 | -8 | -2
CC1CCCCN1S(=O)(=O)c1ccc(S(=O)(=O)N2CCN(c3ccccc3)CC2)cc1 (configuration not stated) | -14 | 9 | 14 | -30 | 59* | -19
O=C(NCC(c1cccnc1)N1CCN(c2ccccc2F)CC1)C1CCCCC1 (configuration not stated) | 7 | 17 | -3 | . | 5 | 85*
O=C(NC(=S)NNC(=O)c1cccs1)c1ccc(Br)o1 | -7 | 2 | -2 | -42 | 7 | -2
COC(=O)c1sc(NC(=S)NC(=O)c2ccccc2F)nc1C | 8 | -189 | -4 | 21 | -212 | 52*
CN1C(=O)/C(=C/c2ccccc2OCc2cccc(F)c2)N(C)C1=S | -5 | 8 | 9 | -7 | 20 | 16
COc1ccc(S(=O)(=O)N(C(=O)c2ccncc2)c2ccc3oc4c(c3c2)CCCC4)cc1 | -11 | 20 | 32 | 44 | 45 | 51*
CCOC(=O)c1c(-c2ccc(OC)cc2)csc1NC(=O)CCN1CCOCC1 | -13 | 24 | 18 | 3 | 22 | 20
CC1=CC(C)(C)N(S(=O)(=O)c2ccc(C)cc2)c2cc(C)ccc21 | -29 | 6 | 51* | 33 | 31 | 21
CC1CCc2c(sc(NC(=O)c3c([N+](=O)[O-])cnn3C)c2C(N)=O)C1 (configuration not stated) | -3 | 1 | 28 | -4 | 0 | -19
CCCCCCCCn1ccc(=N)cc1 | 7 | 10 | 2 | 0 | 9 | -6
COc1ccc(-c2sc3ccccc3c2-c2ccc(OCCN(C)C)cc2)cc1 | -47 | 22 | 44 | 26 | 101* | -47
CC(C)c1ccc2occ(-c3nn[nH]n3)c(=O)c2c1 | -2 | 4 | -18 | -3 | 10 | -2
O=C1/C(=C/c2cccc(Br)c2)SC(=S)N1CCC(=O)N(CCO)c1ccccc1 | 12 | 32 | 25 | 35 | 56* | 86*
O=C(CSCc1c(Cl)cccc1Cl)NCc1cccnc1 | -6 | -1 | 12 | -8 | 7 | -5
O=C(CNc1cccc2ccccc12)N/N=C/c1ccc([N+](=O)[O-])cc1 | -6 | -2 | 17 | -1 | 19 | 82*
CCCCCCCCCCOC(=O)Cn1c(COc2cccc(C)c2)[n+](C)c2ccccc21 | -28 | -25 | 24 | 46 | 46 | 51*
CC1=CC2=NC(=O)/C(=C/c3cccn3Cc3ccccc3)C(=N)N2O1 | -2 | 13 | -1 | 12 | 1 | 2
Cc1ccc(-c2csc3ncnc(N4CCc5ccccc5C4)c23)cc1 | 9 | 19 | 19 | 58* | 23 | 78*
Cc1ccc(NS(=O)(=O)c2cccc(C(=O)N/N=C/c3c(C)nn(-c4ccccc4)c3N3CCCC3)c2)c(C)c1 | 7 | 10 | 21 | 14 | 19 | 57*
CSc1ncccc1C(=O)N1CCN(S(=O)(=O)c2ccc3ccccc3c2)CC1 | 8 | 3 | -13 | 0 | 13 | -1
CC(=O)c1cccc(NC(=O)CSc2ncc(C(=O)Nc3ccccc3)c(=O)n2C)c1 | -1 | 10 | 15 | -8 | 110* | -11
FC(F)(F)c1cccc(OCCN2CCN(Cc3ccccc3)CC2)c1 | -22 | 9 | 9 | 5 | 16 | -5
Cc1nc(NC(=O)c2ccc(-c3cc4ccccc4oc3=O)cc2)ccc1Br | -1 | 9 | 4 | -5 | 82* | -20
SMILES | KKLEB tox | HIF-2a block | CF NFkB inh | TROY signal inh | Peg3 promoter | TWEAK Fn14 block
CCc1nnc(NC(=O)C2Cc3ccccc3CN2S(=O)(=O)CC)s1 (configuration not stated) | 12 | -47 | -6 | -24 | -41 | 1
Cc1ccc(S(=O)(=O)N(C)C)cc1NC(=O)c1cc(-c2ccncc2)nc2ccccc12 | 9 | 4 | 1 | -14 | 52* | -11
Cc1cccn2cc(CCNC(=O)c3ccco3)nc12 | 3 | -55 | 16 | -5 | -23 | 4
Cc1c([N+](=O)[O-])c(C(=O)Nc2ccc3c(c2)OCCO3)nn1C | -2 | 33 | 11 | -37 | -124 | 3
Cc1ccc(Cl)cc1-c1ccc(C=Nc2ccc(N3CCOCC3)cc2)o1 | -3 | 20 | -15 | 46 | 14 | 27
O=C(O)c1ccc(S(=O)(=O)N2CCC(n3nnc4cc(C(F)(F)F)ccc43)CC2)cc1 | 11 | 5 | -3 | 9 | 17 | 0
O=C1C=C(N(CCO)Cc2ccccc2)c2ccccc2C1=O | 9 | -11 | 68* | 5 | 38 | 37
